# In article PMC11062922 (Nature Chemical Biology, 2023):
# Tests used:
# [1] = system: HSP90B1; details: read-out: apparent Kd; compound concentrations:100 nM and 1000 nM (sheet 'Lestaurtinib' of Supplementary Table 1),run:Lestaurtinib_02606_R3,Plate:MR019; n = 1
# [2] = system: LCK; details: read-out: apparent Kd; compound concentrations:100 nM and 1000 nM (sheet 'Lestaurtinib' of Supplementary Table 1),run:Lestaurtinib_02487_R1,Plate:MR012; n = 1
# [3] = system: LYN; details: read-out: apparent Kd; compound concentrations:100 nM and 1000 nM (sheet 'Lestaurtinib' of Supplementary Table 1),run:Lestaurtinib_02487_R1,Plate:MR012; n = 1
# [4] = system: MAP4K3; details: read-out: apparent Kd; compound concentrations:100 nM and 1000 nM (sheet 'Lestaurtinib' of Supplementary Table 1),run:Lestaurtinib_03172_R3,Plate:MR031; n = 1
# [5] = system: MAPK14; details: read-out: apparent Kd; compound concentrations:100 nM and 1000 nM (sheet 'Lestaurtinib' of Supplementary Table 1),run:Lestaurtinib_02422_R1,Plate:MR006; n = 1
# [6] = system: MERTK; details: read-out: apparent Kd; compound concentrations:100 nM and 1000 nM (sheet 'Lestaurtinib' of Supplementary Table 1),run:Lestaurtinib_02766_R2,Plate:MR027; n = 1
# [7] = system: MET; details: read-out: apparent Kd; compound concentrations:100 nM and 1000 nM (sheet 'Lestaurtinib' of Supplementary Table 1),run:Lestaurtinib_02724_R1,Plate:MR021; n = 1
# [8] = system: PIK3CG; details: read-out: apparent Kd; compound concentrations:100 nM and 1000 nM (sheet 'Lestaurtinib' of Supplementary Table 1),run:Lestaurtinib_02487_R1,Plate:MR012; n = 1
# [9] = system: PIM1; details: read-out: apparent Kd; compound concentrations:100 nM and 1000 nM (sheet 'Lestaurtinib' of Supplementary Table 1),run:Lestaurtinib_02487_R1,Plate:MR012; n = 1
# [10] = system: PIP4K2C; details: read-out: apparent Kd; compound concentrations:100 nM and 1000 nM (sheet 'Lestaurtinib' of Supplementary Table 1),run:Lestaurtinib_02487_R1,Plate:MR012; n = 1
# [11] = system: PKN3; details: read-out: apparent Kd; compound concentrations:100 nM and 1000 nM (sheet 'Lestaurtinib' of Supplementary Table 1),run:Lestaurtinib_02487_R1,Plate:MR012; n = 1
# [12] = system: PRKACG; details: read-out: apparent Kd; compound concentrations:100 nM and 1000 nM (sheet 'Lestaurtinib' of Supplementary Table 1),run:Lestaurtinib_02422_R1,Plate:MR006; n = 1
# [13] = system: PRKAR2A; details: read-out: apparent Kd; compound concentrations:100 nM and 1000 nM (sheet 'Lestaurtinib' of Supplementary Table 1),run:Lestaurtinib_02364_R2,Plate:MR002; n = 1
# [14] = system: PRKCQ; details: read-out: apparent Kd; compound concentrations:100 nM and 1000 nM (sheet 'Lestaurtinib' of Supplementary Table 1),run:Lestaurtinib_02487_R1,Plate:MR012; n = 1
# [15] = system: PRKDC; details: read-out: apparent Kd; compound concentrations:100 nM and 1000 nM (sheet 'Lestaurtinib' of Supplementary Table 1),run:Lestaurtinib_02422_R1,Plate:MR006; n = 1
# [16] = system: PTK2; details: read-out: apparent Kd; compound concentrations:100 nM and 1000 nM (sheet 'Lestaurtinib' of Supplementary Table 1),run:Lestaurtinib_02487_R1,Plate:MR012; n = 1
# [17] = system: PTK6; details: read-out: apparent Kd; compound concentrations:100 nM and 1000 nM (sheet 'Lestaurtinib' of Supplementary Table 1),run:Lestaurtinib_02487_R1,Plate:MR012; n = 1
# [18] = system: RIPK2; details: read-out: apparent Kd; compound concentrations:100 nM and 1000 nM (sheet 'Lestaurtinib' of Supplementary Table 1),run:Lestaurtinib_02487_R1,Plate:MR012; n = 1
# [19] = system: RPS6KA1; details: read-out: apparent Kd; compound concentrations:100 nM and 1000 nM (sheet 'Lestaurtinib' of Supplementary Table 1),run:Lestaurtinib_02487_R1,Plate:MR012; n = 1
# [20] = system: RPS6KB1; details: read-out: apparent Kd; compound concentrations:100 nM and 1000 nM (sheet 'Lestaurtinib' of Supplementary Table 1),run:Lestaurtinib_02766_R3,Plate:MR027; n = 1
substance,measurement,setting,value
Lestaurtinib,potency estimated from few doses,[1],979 nM
same,potency estimated from few doses,[2],550 nM
same,potency estimated from few doses,[3],808 nM
same,potency estimated from few doses,[4],2110 nM
same,potency estimated from few doses,[5],1150 nM
same,potency estimated from few doses,[6],1410 nM
same,potency estimated from few doses,[7],2150 nM
same,potency estimated from few doses,[8],1570 nM
same,potency estimated from few doses,[9],860 nM
same,potency estimated from few doses,[10],86.5 nM
same,potency estimated from few doses,[11],755 nM
same,potency estimated from few doses,[12],769 nM
same,potency estimated from few doses,[13],979 nM
same,potency estimated from few doses,[14],2170 nM
same,potency estimated from few doses,[15],1210 nM
same,potency estimated from few doses,[16],345 nM
same,potency estimated from few doses,[17],533 nM
same,potency estimated from few doses,[18],810 nM
same,potency estimated from few doses,[19],1820 nM
same,potency estimated from few doses,[20],1570 nM
